Among all 330,000 compounds or so, about 1,900 (0.58%) were called active. Another 4% or so got no clear call; they are omitted. Not all results are given here. Entries with a potency or affinity are not part of this list. A number with no mark means an inactive call. Rule as the data show it: inconclusive = inhibition above about 70% without an active follow-up result; inactive = below that.
test: M. tuberculosis growth inhibition, HTS (AID 449762);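 also: bacterial growth assessed after seven days of incubation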; details: M. tuberculosis H37Rv growth inhibition, 7H9 media; at 25 µM; active compounds read high

SMILES	inhibition [%]
CC(=O)N1CCN(c2nc(C)nc3sc4c(c23)CCC(C)C4)CC1 (stereo not drawn)	-0.41
NC(=O)CSc1nc(N)c2c3c(sc2n1)CCCCC3	42.6
CCCSc1nnc2n(C)c(=O)c3c4c(sc3n12)CCC4	9.4
C=C(C)CSc1nnc2n(C)c(=O)c3c4c(sc3n12)CCC4	4.7
CC(C)(C)C1CCc2c(sc3nc(SCC(=O)O)nc(N)c23)C1 (stereo not drawn)	6.02
Cc1nc(N2CCN(C(=O)c3cnccn3)CC2)c2c3c(sc2n1)CC(C(C)(C)C)CC3 (stereo not drawn)	-2.07
CC(C)(C)[C@H]1COC(=O)[C@@H](Cc2ccc(F)cc2)C/C=C\C[C@@H](CC(=O)N[C@@H](CO)Cc2ccccc2)C(=O)N1	-8.38
Cc1cc(OCC(=O)NCCCN2CCOCC2)c2c(C)cc(=O)oc2c1	3.65
O=C(Cc1c(Cl)cccc1Cl)N1CCN(Cc2ccccc2)CC1	7.3
C/C(=N\NC(=O)c1ccc(Cn2cc(Br)cn2)o1)c1cccc(NC(=O)C(C)(C)C)c1	-8.27
COc1cccc(CN(C)CC(=O)Nc2ccccc2C(=O)Nc2ccccc2)c1OC	-3.55
CN(CC(=O)Nc1ccc(F)cc1)C(=O)COC(=O)c1cc(S(=O)(=O)N(C)C)ccc1N1CCCC1	0.17
Cc1cc(C)c2cc(C(=O)Nc3ccc4c(c3)OCO4)[nH]c2c1	-1.94
CCc1ccc2[nH]c(C(=O)Nc3ccc(C)c(F)c3)cc2c1	6.38
Cc1cccc(NC(=O)C2CCN(S(=O)(=O)c3c(C)noc3C)CC2)c1	8.96
c1cc[n+](CCC[n+]2ccccc2)cc1	1.9
c1cc[n+](CCCC[n+]2ccccc2)cc1	-7
O=C(Nc1ccc(F)cc1)c1cnc(-c2ccccc2)nc1-c1ccccc1	-11.2
CCCOc1ccc2[nH]c(C(=O)N/N=C/c3cc(OC)c(OC)c(OC)c3)cc2c1	4.27
CCOc1ccc(CCNC(=O)Cc2ccc(NC3=NC4CS(=O)(=O)CC4S3)cc2)cc1 (stereo not drawn)	-10.9
COCCn1c(=NC(=O)CSC(C)=O)sc2cc(OC)ccc21	-1.47
CS(=O)(=O)c1ccc(C(=O)NC(Cc2ccccc2)c2ccccc2)cc1 (stereo not drawn)	-2.61
CS(=O)(=O)c1ccc(C(=O)NCc2ccccc2F)cc1	-1.2
Cn1cc(C(=O)N2CCCCC2)c2ccccc21	5.24

SMILES	inhibition [%]
CCCCC[C@@H]1C=C(C(=O)O)[C@H](c2cccc(C)c2)N1S(=O)(=O)c1ccc(C)cc1	9.09
S=C(NCCNC(=S)Nc1ccccc1)Nc1ccccc1	-0.85
COc1ccc(C(CNc2nc(-c3cccnc3)nc3ccccc23)N(C)C)cc1 (stereo not drawn)	-3.31
COC(=O)C1=C(C)N(C)C(=S)NC1c1c(OC)ccc2ccccc12 (stereo not drawn)	8.17
O=C1NCN(c2ccccc2)C12CCN(c1nnnn1-c1ccccc1)CC2	-2.38
O=C1NCN(c2ccccc2)C12CCNCC2	-2.9
COc1ccc(S(=O)(=O)N(C)CC(=O)NC2CCCC2)cc1OC	-0.73
Cc1ccc(-c2ccccc2NC(=O)C2C3C=CC(C3)C2C(=O)O)o1 (stereo not drawn)	3.02
CC(=O)Nc1cccc(NC(=O)C2C3C=CC(C3)C2C(=O)O)c1 (stereo not drawn)	1.17
CCCCOc1ccc(C(=O)N2CCN(c3ccc(N4CCOCC4)nn3)CC2)cc1	37.3
CNC1=C([N+](=O)[O-])CC([N+](=O)[O-])=C(N2CCNCC2)N1C	1.39
Cc1nn(Cc2ccccc2)c(Cl)c1C(=O)OCC(=O)NC(=O)NC12CC3CC(CC(C3)C1)C2	3.45
CC1CCc2nc3ccccc3c(C(=O)OCC(=O)NC3CCS(=O)(=O)C3)c2C1 (stereo not drawn)	9.92
Cc1c2ccccc2nc2ccccc12	21.6
CCOC(=O)c1cc(-c2ccc(N3CCOCC3)cc2)nn1-c1ccccc1C(=O)O	-2.68
CCOC(=O)c1cc(-c2ccc(N3CCOCC3)cc2)nn1-c1ccc(F)cc1F	30.5
COc1ccccc1N1CCN(c2nnc(-c3ccc(F)cc3)c3ccccc23)CC1	-0.63
COc1cc(C(=O)N/C(=C\c2cn(S(=O)(=O)N(C)C)c3ccccc23)C(=O)N2CCCC2)cc(OC)c1OC	7.41
COc1cc(/C=N/n2cc(-c3ccccc3)[nH]c2=S)cc(OC)c1O	-4.41
Cc1ccc(-n2cnc3scc(-c4cccs4)c3c2=O)cc1	9.75
O=c1cc(/C=C/c2ccccc2)oc2c1ccc1ccccc12	-0.73
O=c1cc(-c2ccccc2)oc2ccccc12	-7.12
CN1CCCN(C(=O)c2cc(-c3ccc(Cl)c(Cl)c3Cl)nc3ccccc23)CC1	5.52
CCOCCCNC(=O)C(NC(=O)Cc1cccs1)c1ccc(OC)cc1 (stereo not drawn)	3.59

SMILES	inhibition [%]
CCOC(=O)c1sc(C)c2c(=O)n(CCc3ccccc3)nnc12	-10.6
CCOC(=O)c1sc(C)c2c(=O)n(CC)nnc12	-7.87
COC(=O)C1=C(C)N(CCCC(=O)O)C(=O)NC1c1ccc(Br)cc1 (stereo not drawn)	2.77
COCCn1cc(C(=S)N2CCCCC2)c2ccccc21	5.15
CCOc1ccc(NS(=O)(=O)c2ccc(C(=O)NCCN3CCOCC3)cc2)cc1	-3.65
CCNC(=S)N/N=C/c1ccc(-c2ccccc2)o1	-5.23
NC(=S)N/N=C/c1ccc(-c2cc(Cl)cc(Cl)c2)o1	-4.69
CC(=O)N1CCN(C(=O)C(Cc2ccccc2)NC(=O)c2ccccc2)CC1 (stereo not drawn)	-1.96
COc1cc(CSC)nc(-c2ccccc2)n1	-6.71
CC(=O)N1N=C(c2ccc(Cl)cc2)CC1c1ccc([N+](=O)[O-])cc1 (stereo not drawn)	-2.62
CC1(O)CC(c2ccc(Cl)cc2)=NN1C(=O)c1ccc(Cl)cc1 (stereo not drawn)	47.7
CC(=O)Nc1ccc(NC(=O)CCn2c(=S)oc3ccccc32)cc1	0.4
Cc1cccc(C)c1NC(=S)N(Cc1ccccc1)Cc1cccnc1	-3.48
O=C(O)[C@@H]1[C@@H]2C[C@@H]2CN1c1ncccc1[N+](=O)[O-]	-3.12
CN1C(=O)N(C)c2ccc(Br)c3cccc1c23	-5.58
CN1C(=O)N(C)c2cccc3cccc1c23	7.44
O=C(c1cc2c(=O)n3ccccc3nc2s1)N1CCN(c2cccc(Cl)c2)CC1	5.56
CC(=O)c1nn(-c2ccccc2)cc1C(=O)c1ccc(C)cc1	2.07
COc1ccc2oc(-c3ccc(C)c(NC(=O)CSc4ccc(Cl)cc4)c3)nc2c1	-3.67
Cc1ccc(/C=C2\SC(=S)N(CCC(=O)NNC(=O)c3ccc(O)cc3)C2=O)cc1	3.42
Cc1ccccc1C1=N/C(=C/c2cccs2)C(=O)O1	61
Cc1cccc(C2=N/C(=C\c3cccnc3)C(=O)O2)c1	-3.98
CCOC(=O)N=Nc1c(O)n(CC(=O)OC)c2ccccc12	-0.16
CCCSc1nc2c(cnn2-c2ccc(Cl)cc2)c(=O)[nH]1	6.95

SMILES	inhibition [%]
O=C(NNC(=O)c1cc(S(=O)(=O)N2CCOCC2)c(Cl)cc1Cl)c1ccccc1F	0.47
Cc1nn(Cc2ccccc2)c(C)c1C(=O)OCC(=O)Nc1cc(S(C)(=O)=O)ccc1Cl	6.17
O=C(Nc1ccc(F)cc1)N1CCN(c2ccc3nnc(-c4ccc(F)cc4)n3n2)CC1	-4.53
O=C(Nc1ccccc1Cl)N1CCN(c2ccc3nnc(-c4ccc(F)cc4)n3n2)CC1	22.4
CC1=C(C(=O)NC(C)c2ccccc2)C2(CCC(C)CC2)OC1=O (stereo not drawn)	-6.81
Cc1cc(/C=C(\C#N)C(=O)NCc2ccccc2)cc(C)c1O	-9.9
CCOc1cc(CNCc2ccc3c(c2)OCO3)ccc1OC	-2.37
COc1ccc(CCNC(=O)CSc2ncc(C(=O)Nc3ccccc3)c(=O)n2C)cc1	-4.13
Cc1cccc(NC(=S)N(CCCN2CCCC2)Cc2cccn2Cc2ccc(Cl)cc2)c1	42.3
COc1cccc(NC(=S)N(CCCN2CCCC2)Cc2cccn2Cc2ccc(Cl)cc2)c1	6.09
CN(C)N1C(=O)/C(=C/c2ccco2)SC1=Nc1ccccc1	-2.31
OC1(c2ccccc2)CCN(Cc2ccccc2)CC1	-0.23
ClC1(CNc2ccccc2)CCN(Cc2ccccc2)CC1	-3.08
CCOC(=O)N1CCC2(CC1)C(C#N)=C(N)OC1=C2C(=O)CC(C)C1 (stereo not drawn)	-8.64
COc1ccc(NC(=O)CSc2nc3ccccc3c(=O)[nH]2)cc1S(N)(=O)=O	-3.14
CC(=O)Nc1ccc(-c2csc(N/N=C\c3ccncc3)n2)cc1	6.44
C(=N\Nc1nc(-c2ccccc2)cs1)/c1cccs1	28.8
CC(CNC(=O)CN1C(=O)NC2(CCCCC2)C1=O)c1ccccc1 (stereo not drawn)	-3.97
COC(=O)c1nnn(CC(=O)NC(=O)Nc2ccccc2)c1C(=O)OC	-6.63
COc1ccc(C(=O)Nc2ccc3c(c2)C(=O)c2ccccc2C3=O)cc1OC	4.14
O=C1c2ccccc2C(=O)c2c1oc(C(F)(F)F)c2C(=O)c1ccccc1	9.23
